The list is not random: actives were taken first. Their share in the collection is about 12%.
HP1b binding inh: HTS for Inhibitors of HP1-beta Chromodomain Interactions with Methylated Histone Tails. AlphaScreen HP1-beta / biotin-H3K9me3 peptide binding. Potency, µM (top dose mostly 114 µM), most hits filed as inhibitors. actives 0.56% (n = 390,000); further: nearly all actives have a fitted effect of over 70% in size
Target sequence (P83916 whole entry, looked up): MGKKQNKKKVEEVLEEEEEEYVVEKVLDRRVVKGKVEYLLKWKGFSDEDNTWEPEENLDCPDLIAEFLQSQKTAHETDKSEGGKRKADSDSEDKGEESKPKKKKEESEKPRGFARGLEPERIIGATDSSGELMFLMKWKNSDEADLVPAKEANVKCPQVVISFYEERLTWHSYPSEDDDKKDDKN
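AlphaScreen: HP1-beta (50 nM) preformed 30 min with biotin-H3(1-18)K9me3 peptide (50 nM) in PBS pH 7.4, 0.01% Tween-20. Compound added for 30 min at RT, then streptavidin donor/nickel chelate acceptor beads (10 ug/mL) for 30 min.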
JMJD2A Tudor inh: qHTS Assay for Inhibitors of JMJD2A-Tudor Domain; Lysine-specific demethylase 4A (Homo sapiens), O75164; AlphaScreen JMJD2A-Tudor / H3K4me3 peptide binding; Potency, µM (doses to about 114 µM), hits mostly inhibitors; actives 4.4% (n = 390,000); AID 504339, 2011; further: nearly all actives have a fitted effect of over 50% in size
G9a inh: qHTS Assay for Inhibitors of Histone Lysine Methyltransferase G9a; Potency, µM (series often up to 102 µM), most hits filed as inhibitors; G9a H3K9 monomethylation, AlphaScreen, 2 h; actives 8.8% (n = 350,000); further: nearly all actives have a fitted effect of over 75% in size
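G9a (20 nM) preincubated 15 min RT with compounds, then 500 nM biotinylated H3K9 peptide and 20 uM SAM added; 2 h RT reaction. Monomethyl-H3K9 product detected by AlphaScreen with anti-H3K9me1 antibody, streptavidin donor and anti-rabbit IgG acceptor beads.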
PI5P4K alpha inh: qHTS for Inhibitors of phosphatidylinositol 5-phosphate 4-kinase (PI5P4K); Phosphatidylinositol 5-phosphate 4-kinase type-2 alpha (Homo sapiens), P48426; actives 1.2% (n = 330,000); max response, %; PI5P4Kalpha enzyme, ADP-Glo luminescence, 60 min; hits give low values; active means max response of -50% or lower; inconclusive means between -30% and -50%; inactive means -30% or higher; further: value at the top dose of about 77 µM
Target sequence (P48426 whole entry, looked up): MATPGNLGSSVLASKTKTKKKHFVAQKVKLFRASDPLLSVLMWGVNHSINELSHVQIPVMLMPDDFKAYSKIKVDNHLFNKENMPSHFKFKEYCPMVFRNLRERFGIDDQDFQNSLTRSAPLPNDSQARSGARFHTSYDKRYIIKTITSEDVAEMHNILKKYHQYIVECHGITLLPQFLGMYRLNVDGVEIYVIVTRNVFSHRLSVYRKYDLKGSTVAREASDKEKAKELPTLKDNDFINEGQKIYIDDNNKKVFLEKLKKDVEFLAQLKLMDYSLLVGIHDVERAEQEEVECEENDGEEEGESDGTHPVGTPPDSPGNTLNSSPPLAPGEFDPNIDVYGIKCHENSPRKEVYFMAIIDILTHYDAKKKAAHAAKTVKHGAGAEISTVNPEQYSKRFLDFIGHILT
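PI5P4Kalpha ADP-Glo assay; 5 microM ATP final; 60 min RT reaction; HEPES pH 7.4/EGTA/CHAPS, 5% DMSO; controls lacking substrate or enzyme; luminescent end-point.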
BAZ2B inh: qHTS Assay for Inhibitors of BAZ2B | Bromodomain adjacent to zinc finger domain protein 2B (Homo sapiens), Q9UIF8 | AlphaScreen BAZ2B-H3K14Ac peptide displacement | Potency, µM (top dose mostly 114 µM), most hits filed as inhibitors | actives 4.4% (n = 360,000); further: nearly all actives have a fitted effect of over 60% in size
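Multi-concentration screen (max 110 uM) measuring displacement of acetylated histone H3 peptide from BAZ2B by AlphaScreen, using 50 nM protein, 50 nM peptide and 10 ug/mL streptavidin donor plus Ni-chelate acceptor beads.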
PLK1 PBD block: qHTS for Inhibitors of PLK1-PDB (polo-like kinase 1 - polo-box domain): Primary Screen | Serine/threonine-protein kinase PLK1 (Homo sapiens), P53350 | Plk1 PBD binding of FITC phosphopeptide, fluorescence polarization | Potency, µM, hits mostly inhibitors | actives 2.8% (n = 360,000) | AID 720504, 2013; further: series mostly up to about 57 µM; nearly all actives have a fitted effect of over 65% in size
Large screens that a line does not name were inactive. Unless noted, the call rests on the fitted dose curve; in most records, active means well fitted curve in the direction sought with a large enough effect; inconclusive means small, poorly fitted or top-dose-only effect, or another doubt; inactive means no such curve, though single readings can be large; an effect the other way counts as inactive or inconclusive.

C[C@H]1CCCCO[C@H](CN(C)CC2CCCCC2)[C@@H](C)CN([C@@H](C)CO)C(=O)c2cc(NS(=O)(=O)c3ccccc3)ccc2O1	none (no result: HP1b binding inh, JMJD2A Tudor inh, G9a inh, BAZ2B inh)
CCOC(=O)C(C)c1c(C)[nH]c(=S)[nH]c1=O (configuration not stated)	none
CC1=CC(=O)C=C(C)C1=NOc1ccccc1[N+](=O)[O-]	G9a inh 25.1µM
O=C(NCC(c1ccco1)N1CCc2ccccc21)C(=O)Nc1ccc(F)cc1F (configuration not stated)	none
CCC(C)C(=O)Nc1nc(C)c(-c2csc(Nc3cc(OC)ccc3OC)n2)s1 (configuration not stated)	JMJD2A Tudor inh 50µM, G9a inh 22µM, BAZ2B inh 50µM
O[C@@H](CNC[C@H](O)c1ccccc1)c1ccccc1	G9a inh inconclusive, BAZ2B inh inconclusive
CC1CCc2c(sc3nc(-c4cc5ccccc5oc4=O)nc(Cl)c23)C1 (configuration not stated)	none (no result: PI5P4K alpha inh, PLK1 PBD block)
O=C(CSc1ccc(Br)cc1)NCC1CCCO1 (configuration not stated)	G9a inh 40µM
CCCCn1c(N)c(N(CC(C)C)C(=O)CSCc2c(C)noc2C)c(=O)[nH]c1=O	G9a inh 45µM
CC12CCC(c3n[nH]c(=S)nc31)C2(C)C (configuration not stated)	JMJD2A Tudor inh 20µM, G9a inh 8.9µM
COc1ccc(CCNc2oc(COc3ccccc3F)nc2C#N)cc1	G9a inh 35µM, BAZ2B inh inconclusive
COc1cccc(Nc2nc(-c3sc(C)nc3C)cs2)c1	JMJD2A Tudor inh inconclusive, BAZ2B inh inconclusive (no result: G9a inh)
O=C1NCCCc2c1oc1cc(Br)c(O)c(Br)c21	G9a inh 50µM (no result: PI5P4K alpha inh)
O=C1CC(c2ccco2)CC(O)=C1C=Nc1cc(Cl)ccc1Cl (configuration not stated)	JMJD2A Tudor inh inconclusive, G9a inh 7.1µM, PI5P4K alpha inh inconclusive, BAZ2B inh 50µM
O=C(NCC1CCN(Cc2ccc(F)cc2)CC1)c1cc2ccc3cccnc3c2[nH]1	none (no result: PI5P4K alpha inh, PLK1 PBD block)
O=C(Nc1ccccc1)N(CCCN1CCOCC1)Cc1cccs1	none
COc1cc2c(cc1OC)C(c1ccc(-c3cc(Cl)ccc3Cl)o1)=NCC2	JMJD2A Tudor inh inconclusive, G9a inh inconclusive, BAZ2B inh inconclusive
COc1cc2c(cc1OC)C1=NC(=O)CN1C(SCc1ccc(C)cc1)=N2	G9a inh inconclusive, BAZ2B inh 79µM
CCOCCCn1c(=S)[nH]c2cc(C(=O)N3CCOCC3)ccc2c1=O	JMJD2A Tudor inh 22µM, G9a inh inconclusive, BAZ2B inh inconclusive (no result: PI5P4K alpha inh)
CC1(C)Cc2c(C#N)c(N)sc(=S)c2CO1	JMJD2A Tudor inh inconclusive, G9a inh 7.9µM, BAZ2B inh inconclusive (no result: PI5P4K alpha inh)
Oc1c(Br)cc(Br)cc1C=Nc1ccc2[nH]ncc2c1	PI5P4K alpha inh -51
CN(/C=C/c1c([N+](=O)[O-])c(=O)n(C)c(=O)n1C)c1ccccc1	none
O=S(=O)(c1ccc2c(c1)N(Cc1ccc(Cl)cc1)C1CCCN21)N1CCOCC1 (configuration not stated)	G9a inh 50.1µM
CC1(c2ccc(Cl)cc2)NC(=O)N(CC(=O)Nc2ccc(F)cc2)C1=O (configuration not stated)	none
NS(=O)(=O)c1ccc(CCNC(=O)CCNS(=O)(=O)c2ccccc2C(F)(F)F)cc1	none
CCCOc1ccc([C@@H]2C3CN(C(=O)OCC)CC=C3C(C#N)=C(N)C2(C#N)C#N)cc1OC (some centres not stated)	G9a inh inconclusive (no result: PI5P4K alpha inh)
O=C1CCC/C(=N/Nc2ccc(Cl)cc2)C1	HP1b binding inh inconclusive, JMJD2A Tudor inh 44.7µM, G9a inh 4.47µM, BAZ2B inh 44.7µM, PLK1 PBD block 29.9µM
O=C(Nc1cccc(OC(F)(F)F)c1)[C@@H]1O[C@H](CO)[C@H](O)[C@H](O)[C@H]1O	none (no result: HP1b binding inh, JMJD2A Tudor inh, G9a inh, BAZ2B inh)
NC(N)=N/N=C/c1cc([N+](=O)[O-])ccc1O	none
N#Cc1c(Nc2ccc(F)cc2)sc(C(=O)c2ccccc2)c1N	none
Cc1cc2c(s1)c1cnn(Cc3c(F)c(F)c(C(F)(F)F)c(F)c3F)c(=O)c1n2C	none (no result: HP1b binding inh, G9a inh, PI5P4K alpha inh, BAZ2B inh, PLK1 PBD block)
CCOc1ccc(NC(=S)NC(=O)/C=C/c2ccco2)cc1	none
CCOCCCNC(=S)N(Cc1ccccc1)Cc1nc2ccccc2c(=O)[nH]1	G9a inh 10µM, PLK1 PBD block inconclusive
CCc1cc2c(=O)c(-c3nc4ccccc4n3C)c(C)oc2c(CN2CCN(C)CC2)c1O	none (no result: HP1b binding inh, JMJD2A Tudor inh, PI5P4K alpha inh, PLK1 PBD block)
CCN(CC)P(=O)(Nc1ccc(C)cc1Br)c1ccc(N(C)C)cc1NC(=O)c1ccco1 (configuration not stated)	HP1b binding inh inconclusive, JMJD2A Tudor inh 40µM, G9a inh 40µM, BAZ2B inh inconclusive
O=C(Nc1cccc(Br)c1)N1CCC(CN2CCCCCC2)CC1	none (no result: PI5P4K alpha inh, PLK1 PBD block)
C=CCOn1c(=O)c(-c2cc3ccccc3o2)[n+]([O-])c2ccccc21	G9a inh inconclusive, PLK1 PBD block 30µM
O=C1C(Cl)=C(Nc2ccc3cn[nH]c3c2)C(=O)c2ccccc21	HP1b binding inh 15.8µM, JMJD2A Tudor inh 14.1µM, PI5P4K alpha inh -87.3, BAZ2B inh 8.91µM, PLK1 PBD block 13.4µM
CCC1CN(C(=O)N2CCC(C(=O)NCCc3cc(OC)ccc3OC)CC2)c2ccccc2O1 (configuration not stated)	JMJD2A Tudor inh inconclusive (no result: PI5P4K alpha inh, PLK1 PBD block)
C=C(C)CSc1nnc([C@@H]2CCCN2)o1	JMJD2A Tudor inh 50.1µM, G9a inh inconclusive, BAZ2B inh 50.1µM
CC(=O)c1sc2c(c1C)c(=O)n(-c1ccc(Cl)cc1)c(=O)n2Cc1ccc(Cl)cc1	none (no result: PI5P4K alpha inh, PLK1 PBD block)
CCOc1ccccc1NC(=O)CN1CCN(Cc2ccccc2)CC1	none
CCn1c(CSCc2ccccc2)n[nH]c1=S	JMJD2A Tudor inh 18µM, G9a inh 7.1µM
CS(=O)(=O)N1Cc2ccccc2CC1C(=O)O (configuration not stated)	G9a inh 40µM, BAZ2B inh inconclusive
O=S(=O)(CCCc1ccccc1)c1ncn[nH]1	none
CCOC(=O)c1c(NC(=O)c2nc(SC)ncc2Cl)sc(C)c1C	none (no result: PI5P4K alpha inh, PLK1 PBD block)
N#CC1=C(N)NC(SCC(=O)O)=C(C#N)C12CCCC2	G9a inh 35µM

Screens from PubChem BioAssay.
